# Key:
# [1] = biological target: Sphingosine kinase 1 (Homo sapiens) (UniProt Q9NYA1); details: at 1 µM;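 further: mean SPHK1 inhibition value reported from the GSK PKIS kinase panel screen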
# [2] = biological target: T1, Sphingosine kinase 2 (Homo sapiens) (UniProt Q9NRA0); details: at 0.1 µM
# T1 sequence (whole entry): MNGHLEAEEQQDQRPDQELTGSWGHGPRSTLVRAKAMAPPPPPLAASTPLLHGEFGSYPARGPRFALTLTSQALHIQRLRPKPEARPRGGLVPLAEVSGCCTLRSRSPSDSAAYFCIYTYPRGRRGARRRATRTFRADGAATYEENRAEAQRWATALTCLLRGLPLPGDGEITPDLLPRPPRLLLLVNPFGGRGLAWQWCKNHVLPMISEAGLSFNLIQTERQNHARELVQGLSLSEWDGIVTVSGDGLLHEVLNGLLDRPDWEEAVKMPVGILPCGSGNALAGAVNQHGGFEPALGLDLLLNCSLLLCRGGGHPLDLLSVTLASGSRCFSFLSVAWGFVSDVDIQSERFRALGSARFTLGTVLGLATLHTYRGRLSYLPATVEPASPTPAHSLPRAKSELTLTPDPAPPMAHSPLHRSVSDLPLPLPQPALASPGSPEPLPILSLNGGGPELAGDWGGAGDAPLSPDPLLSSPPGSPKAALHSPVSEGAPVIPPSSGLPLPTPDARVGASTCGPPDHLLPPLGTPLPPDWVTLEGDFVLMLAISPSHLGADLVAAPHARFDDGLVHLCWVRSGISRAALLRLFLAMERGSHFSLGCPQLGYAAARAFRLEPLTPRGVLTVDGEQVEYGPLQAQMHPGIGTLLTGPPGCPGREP
# [3] = biological target: T1, Sphingosine kinase 2 (Homo sapiens); details: at 1 µM
# [4] = biological target: Casein kinase II subunit alpha (Homo sapiens) (UniProt P68400); details: at 0.1 µM
# [5] = biological target: Casein kinase II subunit alpha (Homo sapiens) (UniProt P68400); details: at 1 µM
# [6] = biological target: T2, Inhibitor of nuclear factor kappa-B kinase subunit alpha (Homo sapiens) (UniProt O15111); details: at 0.1 µM
# T2 sequence (whole entry): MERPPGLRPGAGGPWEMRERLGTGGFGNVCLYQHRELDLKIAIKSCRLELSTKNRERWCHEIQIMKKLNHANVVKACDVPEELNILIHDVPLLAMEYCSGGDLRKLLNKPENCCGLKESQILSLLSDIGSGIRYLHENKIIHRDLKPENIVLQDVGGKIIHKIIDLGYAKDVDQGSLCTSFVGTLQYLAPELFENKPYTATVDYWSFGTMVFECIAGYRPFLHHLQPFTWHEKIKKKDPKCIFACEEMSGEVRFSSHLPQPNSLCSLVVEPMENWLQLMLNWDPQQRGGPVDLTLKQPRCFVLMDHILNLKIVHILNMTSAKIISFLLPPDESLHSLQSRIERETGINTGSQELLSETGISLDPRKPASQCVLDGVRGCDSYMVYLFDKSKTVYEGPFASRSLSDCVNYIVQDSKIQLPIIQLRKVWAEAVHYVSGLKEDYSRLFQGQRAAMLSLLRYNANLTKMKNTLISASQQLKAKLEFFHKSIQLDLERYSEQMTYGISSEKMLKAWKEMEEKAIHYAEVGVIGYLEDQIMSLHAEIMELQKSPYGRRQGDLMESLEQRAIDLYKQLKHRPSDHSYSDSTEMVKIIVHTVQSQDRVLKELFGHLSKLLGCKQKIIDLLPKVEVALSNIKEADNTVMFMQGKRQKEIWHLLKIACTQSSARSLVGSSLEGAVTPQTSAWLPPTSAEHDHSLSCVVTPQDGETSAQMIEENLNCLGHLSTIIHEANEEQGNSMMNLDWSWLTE
# [7] = biological target: T2, Inhibitor of nuclear factor kappa-B kinase subunit alpha (Homo sapiens); details: at 1 µM
# [8] = biological target: T3, Inhibitor of nuclear factor kappa-B kinase subunit beta (Homo sapiens) (UniProt O14920); details: at 0.1 µM
# T3 sequence (whole entry): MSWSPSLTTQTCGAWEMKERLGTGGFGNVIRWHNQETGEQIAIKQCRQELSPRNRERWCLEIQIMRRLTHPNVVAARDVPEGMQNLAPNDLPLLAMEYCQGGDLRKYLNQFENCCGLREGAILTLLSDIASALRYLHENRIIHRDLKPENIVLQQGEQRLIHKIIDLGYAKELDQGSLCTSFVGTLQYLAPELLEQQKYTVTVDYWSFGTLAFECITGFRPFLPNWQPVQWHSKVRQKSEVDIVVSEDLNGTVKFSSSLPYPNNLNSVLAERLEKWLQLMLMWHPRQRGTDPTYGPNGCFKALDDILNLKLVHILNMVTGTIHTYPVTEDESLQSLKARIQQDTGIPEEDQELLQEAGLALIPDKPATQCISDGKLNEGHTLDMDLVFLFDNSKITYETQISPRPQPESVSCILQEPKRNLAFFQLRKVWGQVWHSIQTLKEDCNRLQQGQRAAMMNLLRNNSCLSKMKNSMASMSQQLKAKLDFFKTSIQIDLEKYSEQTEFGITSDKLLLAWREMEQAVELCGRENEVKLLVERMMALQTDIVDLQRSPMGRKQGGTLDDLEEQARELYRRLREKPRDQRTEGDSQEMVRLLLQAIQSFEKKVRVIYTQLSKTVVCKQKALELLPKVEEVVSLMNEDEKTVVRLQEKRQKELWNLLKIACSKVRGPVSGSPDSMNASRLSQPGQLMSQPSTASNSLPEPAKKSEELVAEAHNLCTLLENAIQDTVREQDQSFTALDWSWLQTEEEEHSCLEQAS
# [9] = biological target: T3, Inhibitor of nuclear factor kappa-B kinase subunit beta (Homo sapiens); details: at 1 µM
# [10] = biological target: T4, Inhibitor of nuclear factor kappa-B kinase subunit epsilon (Homo sapiens) (UniProt Q14164); details: at 0.1 µM
# T4 sequence (whole entry): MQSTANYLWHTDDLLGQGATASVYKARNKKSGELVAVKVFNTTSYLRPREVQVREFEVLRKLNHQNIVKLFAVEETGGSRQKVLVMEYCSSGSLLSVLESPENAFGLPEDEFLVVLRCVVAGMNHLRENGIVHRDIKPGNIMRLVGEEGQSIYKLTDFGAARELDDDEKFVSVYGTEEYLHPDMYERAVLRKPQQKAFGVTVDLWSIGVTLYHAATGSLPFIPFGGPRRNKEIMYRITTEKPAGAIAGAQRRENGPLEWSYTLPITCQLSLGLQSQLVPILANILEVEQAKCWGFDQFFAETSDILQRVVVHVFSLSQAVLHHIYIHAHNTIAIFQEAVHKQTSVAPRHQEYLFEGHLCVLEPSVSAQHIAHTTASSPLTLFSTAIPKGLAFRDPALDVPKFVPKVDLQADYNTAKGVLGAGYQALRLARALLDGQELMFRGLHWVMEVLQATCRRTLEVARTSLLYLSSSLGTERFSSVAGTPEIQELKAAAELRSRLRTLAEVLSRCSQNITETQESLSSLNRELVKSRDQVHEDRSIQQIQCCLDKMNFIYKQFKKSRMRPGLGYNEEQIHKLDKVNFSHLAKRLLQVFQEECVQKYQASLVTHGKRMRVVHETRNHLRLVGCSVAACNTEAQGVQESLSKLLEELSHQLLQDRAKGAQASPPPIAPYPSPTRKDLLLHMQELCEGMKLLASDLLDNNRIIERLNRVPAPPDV
# [11] = biological target: T4, Inhibitor of nuclear factor kappa-B kinase subunit epsilon (Homo sapiens); details: at 1 µM
# [12] = biological target: T5, Serine/threonine-protein kinase Nek1 (Homo sapiens) (UniProt Q96PY6); details: at 0.1 µM
# T5 sequence (whole entry): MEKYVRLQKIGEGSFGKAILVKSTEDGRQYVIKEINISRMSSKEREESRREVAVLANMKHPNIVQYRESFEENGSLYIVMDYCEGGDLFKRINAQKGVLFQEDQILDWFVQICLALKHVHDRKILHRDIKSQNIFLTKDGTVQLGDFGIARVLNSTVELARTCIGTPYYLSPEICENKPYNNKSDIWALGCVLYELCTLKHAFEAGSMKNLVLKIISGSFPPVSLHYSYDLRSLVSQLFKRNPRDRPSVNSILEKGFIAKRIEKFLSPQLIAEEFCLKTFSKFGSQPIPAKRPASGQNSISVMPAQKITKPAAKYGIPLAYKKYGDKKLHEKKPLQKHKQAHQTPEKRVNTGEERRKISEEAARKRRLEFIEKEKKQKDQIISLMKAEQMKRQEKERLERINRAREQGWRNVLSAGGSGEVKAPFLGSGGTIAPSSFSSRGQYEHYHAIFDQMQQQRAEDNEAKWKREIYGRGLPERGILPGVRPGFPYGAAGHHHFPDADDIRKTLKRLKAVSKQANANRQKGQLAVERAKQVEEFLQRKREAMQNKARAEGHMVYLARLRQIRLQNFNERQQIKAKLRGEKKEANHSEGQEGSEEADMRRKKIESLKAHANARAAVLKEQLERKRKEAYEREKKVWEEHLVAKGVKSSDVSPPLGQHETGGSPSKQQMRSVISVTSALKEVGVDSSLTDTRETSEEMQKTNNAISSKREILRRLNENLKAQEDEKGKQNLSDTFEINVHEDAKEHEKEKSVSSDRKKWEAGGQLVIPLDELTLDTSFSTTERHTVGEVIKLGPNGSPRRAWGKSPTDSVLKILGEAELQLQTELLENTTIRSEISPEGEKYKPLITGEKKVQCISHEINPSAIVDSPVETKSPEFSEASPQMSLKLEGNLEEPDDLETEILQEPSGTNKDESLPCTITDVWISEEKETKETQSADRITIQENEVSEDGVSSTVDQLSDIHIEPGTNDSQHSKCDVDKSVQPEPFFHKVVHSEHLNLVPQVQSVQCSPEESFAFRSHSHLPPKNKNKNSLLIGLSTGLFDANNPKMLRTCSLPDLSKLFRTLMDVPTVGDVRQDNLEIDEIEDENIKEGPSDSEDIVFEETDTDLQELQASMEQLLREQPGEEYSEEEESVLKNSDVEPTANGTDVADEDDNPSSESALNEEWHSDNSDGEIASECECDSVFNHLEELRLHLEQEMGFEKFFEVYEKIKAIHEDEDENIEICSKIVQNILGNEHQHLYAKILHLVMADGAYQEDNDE
# [13] = biological target: T5, Serine/threonine-protein kinase Nek1 (Homo sapiens); details: at 1 µM
# [14] = biological target: T6, Serine/threonine-protein kinase Nek2 (Homo sapiens) (UniProt P51955); details: at 0.1 µM
# T6 sequence (whole entry): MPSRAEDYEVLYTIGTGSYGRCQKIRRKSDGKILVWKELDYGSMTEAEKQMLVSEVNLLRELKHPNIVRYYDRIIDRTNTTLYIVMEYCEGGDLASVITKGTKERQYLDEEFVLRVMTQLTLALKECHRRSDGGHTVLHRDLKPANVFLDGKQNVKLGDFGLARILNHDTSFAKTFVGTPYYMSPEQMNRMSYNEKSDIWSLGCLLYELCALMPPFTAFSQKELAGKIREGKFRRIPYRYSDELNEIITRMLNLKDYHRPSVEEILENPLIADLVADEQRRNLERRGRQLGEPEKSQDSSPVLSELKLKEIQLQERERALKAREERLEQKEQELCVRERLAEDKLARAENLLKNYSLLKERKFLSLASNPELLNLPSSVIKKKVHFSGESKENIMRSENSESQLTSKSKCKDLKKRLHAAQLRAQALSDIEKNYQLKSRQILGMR
# [15] = biological target: T6, Serine/threonine-protein kinase Nek2 (Homo sapiens); details: at 1 µM
# [16] = biological target: Serine/threonine-protein kinase Nek6 (Homo sapiens) (UniProt Q9HC98); details: at 0.1 µM
# [17] = biological target: Serine/threonine-protein kinase Nek6 (Homo sapiens) (UniProt Q9HC98); details: at 1 µM
# [18] = biological target: Serine/threonine-protein kinase Nek7 (Homo sapiens) (UniProt Q8TDX7); details: at 0.1 µM
# [19] = biological target: Serine/threonine-protein kinase Nek7 (Homo sapiens) (UniProt Q8TDX7); details: at 1 µM
# [20] = biological target: T7, Serine/threonine-protein kinase Nek9 (Homo sapiens) (UniProt Q8TD19); details: at 0.1 µM;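 further: reported value is the mean percent inhibition of NEK9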
# T7 sequence (whole entry): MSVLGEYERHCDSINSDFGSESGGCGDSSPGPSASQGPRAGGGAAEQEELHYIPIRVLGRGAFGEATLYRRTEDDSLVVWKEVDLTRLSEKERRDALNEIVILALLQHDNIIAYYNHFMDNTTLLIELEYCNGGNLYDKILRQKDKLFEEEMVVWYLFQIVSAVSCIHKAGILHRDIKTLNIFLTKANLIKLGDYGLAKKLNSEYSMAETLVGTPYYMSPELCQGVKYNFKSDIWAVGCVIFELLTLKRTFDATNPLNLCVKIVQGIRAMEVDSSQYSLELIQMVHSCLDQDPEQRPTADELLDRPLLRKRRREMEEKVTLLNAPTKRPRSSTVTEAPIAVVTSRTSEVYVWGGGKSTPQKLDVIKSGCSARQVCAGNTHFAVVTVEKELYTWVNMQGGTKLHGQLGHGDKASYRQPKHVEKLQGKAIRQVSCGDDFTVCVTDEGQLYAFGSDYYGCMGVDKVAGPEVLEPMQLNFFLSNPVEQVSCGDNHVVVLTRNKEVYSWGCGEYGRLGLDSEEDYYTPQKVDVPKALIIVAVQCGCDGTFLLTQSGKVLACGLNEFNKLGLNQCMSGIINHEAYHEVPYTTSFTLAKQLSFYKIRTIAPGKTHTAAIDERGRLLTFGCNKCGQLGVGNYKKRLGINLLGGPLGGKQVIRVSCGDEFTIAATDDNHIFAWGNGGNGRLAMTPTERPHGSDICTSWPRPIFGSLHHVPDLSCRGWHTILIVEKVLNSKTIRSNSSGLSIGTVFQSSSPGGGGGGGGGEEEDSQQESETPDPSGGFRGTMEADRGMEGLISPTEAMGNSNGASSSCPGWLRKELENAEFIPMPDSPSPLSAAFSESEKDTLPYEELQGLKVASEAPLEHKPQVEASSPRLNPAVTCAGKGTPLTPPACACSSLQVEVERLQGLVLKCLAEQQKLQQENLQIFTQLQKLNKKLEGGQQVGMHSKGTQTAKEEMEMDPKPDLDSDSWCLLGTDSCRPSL
# Sequence of Serine/threonine-protein kinase Nek7 (Homo sapiens) (Q8TDX7 whole entry, looked up): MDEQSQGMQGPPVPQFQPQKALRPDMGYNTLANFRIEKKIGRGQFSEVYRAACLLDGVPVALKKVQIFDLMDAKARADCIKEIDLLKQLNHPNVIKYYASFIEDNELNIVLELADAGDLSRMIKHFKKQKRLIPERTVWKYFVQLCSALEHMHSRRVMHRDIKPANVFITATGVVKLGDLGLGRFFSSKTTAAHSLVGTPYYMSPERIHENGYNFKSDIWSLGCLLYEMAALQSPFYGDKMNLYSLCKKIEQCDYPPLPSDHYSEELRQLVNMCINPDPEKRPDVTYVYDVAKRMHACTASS
# Sequence of Casein kinase II subunit alpha (Homo sapiens) (P68400 whole entry, looked up): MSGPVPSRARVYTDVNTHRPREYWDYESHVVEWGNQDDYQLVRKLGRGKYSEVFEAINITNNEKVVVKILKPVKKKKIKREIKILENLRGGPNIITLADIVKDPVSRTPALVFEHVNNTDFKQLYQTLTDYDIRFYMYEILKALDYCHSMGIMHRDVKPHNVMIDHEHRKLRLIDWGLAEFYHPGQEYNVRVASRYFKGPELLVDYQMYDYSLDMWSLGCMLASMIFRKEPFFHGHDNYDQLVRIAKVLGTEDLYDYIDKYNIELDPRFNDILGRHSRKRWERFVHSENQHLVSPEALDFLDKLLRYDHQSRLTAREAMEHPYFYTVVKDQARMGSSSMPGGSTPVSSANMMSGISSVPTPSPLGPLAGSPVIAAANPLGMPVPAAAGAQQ
# Sequence of Serine/threonine-protein kinase Nek6 (Homo sapiens) (Q9HC98 whole entry): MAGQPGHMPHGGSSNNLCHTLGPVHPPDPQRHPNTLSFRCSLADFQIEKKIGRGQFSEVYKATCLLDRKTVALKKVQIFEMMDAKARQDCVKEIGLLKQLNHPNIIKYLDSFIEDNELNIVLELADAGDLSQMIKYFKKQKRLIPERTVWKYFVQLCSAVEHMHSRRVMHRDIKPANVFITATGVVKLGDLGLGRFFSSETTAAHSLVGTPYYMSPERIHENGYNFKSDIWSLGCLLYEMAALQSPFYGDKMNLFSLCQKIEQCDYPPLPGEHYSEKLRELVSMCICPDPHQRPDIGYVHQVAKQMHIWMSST
# Sequence of Sphingosine kinase 1 (Homo sapiens) (Q9NYA1 whole entry): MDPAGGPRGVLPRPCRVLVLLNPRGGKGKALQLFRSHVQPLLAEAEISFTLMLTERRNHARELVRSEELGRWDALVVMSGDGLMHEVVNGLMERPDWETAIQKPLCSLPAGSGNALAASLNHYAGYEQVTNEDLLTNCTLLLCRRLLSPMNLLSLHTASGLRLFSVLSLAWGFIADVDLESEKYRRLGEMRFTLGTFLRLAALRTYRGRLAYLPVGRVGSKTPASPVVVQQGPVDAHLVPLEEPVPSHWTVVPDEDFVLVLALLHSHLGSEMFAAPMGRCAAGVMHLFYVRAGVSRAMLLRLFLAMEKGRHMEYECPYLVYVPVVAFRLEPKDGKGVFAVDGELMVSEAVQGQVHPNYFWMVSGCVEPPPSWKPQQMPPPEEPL
smiles,measurement,setting,value
CN(C)C(=O)O[C@@H]1CN[C@@H](C#Cc2cc3ncnc(Nc4ccc(OCc5cccc(F)c5)c(Cl)c4)c3s2)C1,inhibition,[1],-1.68%
same,inhibition,[2],0%
same,inhibition,[3],0%
same,inhibition,[4],-1.08%
same,inhibition,[5],-1.78%
same,inhibition,[6],6.13%
same,inhibition,[7],-0.14%
same,inhibition,[8],4.79%
same,inhibition,[9],2.73%
same,inhibition,[10],0.34%
same,inhibition,[11],-2.71%
same,inhibition,[12],1.22%
same,inhibition,[13],0.34%
same,inhibition,[14],2%
same,inhibition,[15],2.88%
same,inhibition,[16],0.28%
same,inhibition,[17],-0.53%
same,inhibition,[18],3.24%
same,inhibition,[19],2.3%
same,inhibition,[20],0.42%
